Test results reported in the supplement of paper PMC6555819.

Each sequence was assayed on LXRb:RXRa (NR concentration 270 nM, RXRa partner concentration 90 nM) (assay: PBM binding z-score (relative to random genomic background probes); higher = stronger binding; sequences stand for … in GC…GCGATTGACAGCGTAGAATGAAGG).
How it was run: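 Ligand-free nuclear receptor dimers were bound for 1 h to custom Agilent 4×180K protein-binding microarrays. Detection used antibodies against each partner (one per run). Binding z-scores rest on regression-normalized fluorescence, with random background probes as the reference.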

Sequence | PBM binding z-score
TATACAGGGTCAAAGGCCCGAGTACGAATGTCGA | 4.39
TCTTGTAGCTCAAGCAGGTTAAGAAAGCCTGAGT | 0.0107
TCTTGTGGATCAAAGGTTAAGAAAGCCGAAGCCT | 2.08
TCTTGTAGTTCAAGCAGGTTAAGAAAGCCTGAGT | 1.5
CCTACTGGGCCAAAGGTCACTGATTCCAATGCTC | 4.72
TCTGCAAGGTCAACGATGGTCAGCTAATCTGCTA | 4.06
GCAGACAGGTGAAACGAAGGTAACTCAGGGTGGC | 0.0431
ATCGAAAGCTCGAAGGTGAGTATACCCACCCGAA | -0.458
CATACAGGGTCAGCAAGGCCAGAGTAGGGACGGC | 2.23
TCATATCGGTAAAGGTGAAAGTCGAACGATATGA | 1.35
CCTTACGGGTCACTGACAGGCTATAGCATTTGGA | 3.1
GTACCAAGCTGAATAGGTCGTTGATGAGTAGGCG | -0.237
CCTGGTAGGTCAATGGTCAGCTAAAGCAGCTCGC | 1.98
CGTCCAAGGTGAGCAGGTCAGTGAAAGCGACGTG | 0.202
TCATATAGGTAAACGTGAAAGTCGAACGATATGA | 0.164
TCGAGTGGGTTAGTCGGGGCATTCAGCCAACATA | 0.985
AGAATGAGGTTGTTAAGATCAGGGAATTGCGGTC | -0.0376
CTCGAAAGGTCGGTTAAGGTGAGTATACGGATAA | 1.84
CGTAGTTGGTCAAGGTCACACACGCTATAGGTAC | 3.6
CCTGCTAGGTCAATGGTGAGCTAAAGCAGCTCGC | 0.808

Sequence | PBM binding z-score
CCTTACGTGTCAAGGTTATAGCACGGGTGGTACG | 0.638
CAAACTAGGTCAAGAGGTCAAAGTCCGCTTCCCG | 5.7
TAGCCTTGGTCAGATCGGGCCAGTATACGCTATA | -0.995
CCAGACAGGTGAAAGGGAACTCAGTCTGGTACGC | -0.0234
TCGAGTAGGTTACCAATGGGGCAGTCAGCTTTCT | 0.266
TCTCGTAGATCAGCAGGTTAAGAAAGCTGGCCAA | 0.0597
CGTCCAAGGCCAGAGAGGTCAGTGAATGCCGAGT | 1.74
CCAGACAGGTGCGAAGGTAACTCAGCCTCGATTA | -0.424
CCTATTGGGCCAAAAAGGTCATTGATGCCGATAA | 4.04
CGTCCAAGGTCAAGGTCATTGAAAGAGACTCGAA | 5.26
ATCTCTAGGTAAAGATAGTTAAGTGAATGCAAAT | 0.142
TCGTGTAGATCAAAGGTTAAGAAAGCCGAAGCCT | 1.83
ACAGACAGATGATGAAGGTAACTCAGGCTATCAT | 0.0281
AGAATGAGGGCAATGAGTTGATAGCACGGGTGGC | -0.0914
CCTACTGGGCCACGAAAGGTCATTTATTCAGTGA | 4.6
ACTTACGGGTCAACGAGGTTATAGAACGCGTATA | 4.56
TAGCCTAGGTCATTCAGGGGCCAGTATAGAAAGC | 3.2
GCTTACGGGTCAAAGGTTATAGCTTGAATAGAAT | 5.39
CGAACTAGGTCATGGACAGTGAATCTCCGCACGC | 1.46
CAAACTAGGTCAAAGGTCTAAGTCGAGCCAACCA | 3.21
